A short description of assay [1]: small molecules captured by biotinylated probe aFSTL3 – biochemical, small-molecule microarray, fluorescence 635/667, stem cell growth factor project, primary screen (AID 1064).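 Also: measures binding of the biotinylated anti-FSTL3 antibody to printed compounds.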 The following applies: higher = more signal.
Assay [2] is described as follows: binders from COS7 lysate, DM2A8 probe, primary screen, torsin A project, cell lysate, small-molecule microarray, fluorescence 635/667 (AID 1065). The following applies: higher = more signal, COS7 lysate expressing mutant human TOR1A.
The nature of assay [3]: small molecules captured by biotinylated probe aFGF2 – biochemical, small-molecule microarray, fluorescence 635/667, stem cell growth factor project, primary screen (AID 1067).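 Also: measures binding of biotinylated aFGF2 protein to printed compounds on slides; z-score merges feature fluorescence and signal-to-noise across triplicate slides.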 Conditions: higher = more signal.
Assay [4] is described as follows: small molecules captured by biotinylated probe aFGF10 – biochemical, small-molecule microarray, fluorescence 635/667, stem cell growth factor project, primary screen (AID 1071).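 Also: score merges 667 nm spot intensity and signal to noise from triplicate slides.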 Conditions: higher = more signal.
The target in assay [5] is Neurogenic locus notch homolog protein 2 (Homo sapiens) (UniProt Q04721). Kind of assay: small molecules binding Notch2 protein – biochemical, small-molecule microarray, 635 nm fluorescence, stem cell growth factors, primary screen (AID 1073). The following applies: higher = more signal.
In assay [6] the target is Pro-neuregulin-1, membrane-bound isoform (Homo sapiens) (UniProt Q02297). In words: small molecules binding neuregulin-1 protein – biochemical, small-molecule microarray, fluorescence 635/667, psychiatric disease protein project, primary screen (AID 1075).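 Also: score combines 667 nm spot fluorescence with signal to noise.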 The following applies: NRG1 binding, 635 nm fluorescence, higher = more signal.
Assay [7] concerns Neuregulin-1 EGF-like domain. Kind of assay: small molecules binding NRG1 EGF domain – biochemical, small-molecule microarray, 635 nm fluorescence, primary screen (AID 1081).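 Also: binding of the protein to compounds printed on small-molecule microarray slides.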 The following applies: higher = more signal.
Assay [8] is described as follows: FRG1 expression reporter modulators in myotubes – cell-based, C2C12 myotubes, firefly/Renilla luciferase, luminescence, FRG1 inhibition for FSHD, primary screen (AID 1084). Conditions: FRG1 promoter luciferase, higher = more signal, called active from +8 up or from −8 down.
Assay [9] in a line: small molecules captured by biotinylated probe aFST – biochemical, small-molecule microarray, fluorescence 635/667, stem cell growth factor project, primary screen (AID 1086).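 Also: score merges 667 nm fluorescence with signal-to-noise of each printed compound spot.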 Conditions: higher = more signal.
Assay [10] is described as follows: binders of probe aHhip on microarray, primary screen, stem cell growth factor project, biochemical, small-molecule microarray, fluorescence 635/667 (AID 1087).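 Also: score merges spot fluorescence at 667nm with spot signal to noise ratio.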 Conditions: higher = more signal.
Assay [11] concerns PRMT1 (protein arginine N-methyltransferase 1). In words: small molecules binding arginine methyltransferase PRMT1 – biochemical, small-molecule microarray, 635 nm fluorescence, primary screen (AID 1088).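 Also: binding of Prmt1 protein to compounds spotted on small-molecule microarray slides.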 Conditions: higher = more signal.
Assay [12] in a line: growth effects on S. cerevisiae YJM789 – YJM789 clinical isolate, OD600, 24 h, basal, primary screen (AID 1089).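 Also: growth of clinical yeast isolate S. cerevisiae YJM 789 seeded 1000 cells per well; test concentration not given here.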 The following applies: higher = more signal, called active from +8 up or from −8 down.
A short description of assay [13]: S. pombe growth modifiers, basal conditions – strain 972, OD600, 24 h, no modulator, primary screen (AID 1090).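 Also: basal condition with compound alone and no growth modifier present; test concentration not given here.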 The following applies: S. pombe 972 growth, higher = more signal, called active from +8 up or from −8 down.
A short description of assay [14]: budding yeast growth modifiers under rapamycin – strain BY4716, OD600, 96 h, primary screen (AID 1091). Also: test concentration not given here. The following applies: S. cerevisiae BY4716 + rapamycin, higher = more signal, called active from +8 up or from −8 down.
Assay [15] addresses Torsin-1A-interacting protein 2 (Homo sapiens) (UniProt Q8NFQ8). In words: small molecules binding lysate-expressed LULL1 – cell lysate, human LULL1 lysate, 635/667 nm fluorescence, primary screen (AID 1092).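 Also: score merges per-feature 667 nm fluorescence with signal-to-noise.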 Conditions: small-molecule microarray, hLULL1 lysate binding, 635 nm fluorescence; higher = more signal.
Assay [16] can be described thus: optical density change of DRC41 E. coli – strain DRC41, OD650, 24 h, E. coli filamentation project, primary screen (AID 1093).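 Also: MC1000 strain lacking acrAB efflux and sulA so SOS filamentation is blocked; test concentration not given here.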 The following applies: E. coli DRC41 growth, higher = more signal, called active from +8 up or from −8 down.
Assay [17] in a line: probe aLefty2 binding to arrayed compounds – biochemical, biotinylated probe, 635/667 nm fluorescence, primary screen (AID 1094).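 Also: score merges spot fluorescence near 667 nm with spot signal-to-noise ratio.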 The following applies: small-molecule microarray, higher = more signal.
The subject of assay [18] is Noggin (protein binding on small-molecule microarray). Kind of assay: small molecules binding Noggin protein – biochemical, 635/667 nm fluorescence, primary screen (AID 1095).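 Also: score merges 667 nm feature fluorescence with signal to noise over triplicate slides.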 Conditions: 635 nm fluorescence, higher = more signal.
In assay [19] the target is Neurogenic locus notch homolog protein 3 (Homo sapiens) (UniProt Q9UM47). Kind of assay: small molecules binding NOTCH3 protein – biochemical, 635/667 nm fluorescence, primary screen (AID 1096). Conditions: small-molecule microarray, 635 nm fluorescence, higher = more signal.
The nature of assay [20]: probe aEGFR binding to arrayed compounds – biochemical, biotinylated probe, 635/667 nm fluorescence, primary screen (AID 1097).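 Also: probe is a biotinylated anti-EGFR antibody binding compounds printed on slides; score combines fluorescence near 667 nm and signal to noise of each spot.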 The following applies: small-molecule microarray, higher = more signal.

Activity calls are given as the source filed them.

Sequence of Pro-neuregulin-1, membrane-bound isoform (Homo sapiens) (Q02297 whole entry, looked up, the tested form may be a part, canonical isoform): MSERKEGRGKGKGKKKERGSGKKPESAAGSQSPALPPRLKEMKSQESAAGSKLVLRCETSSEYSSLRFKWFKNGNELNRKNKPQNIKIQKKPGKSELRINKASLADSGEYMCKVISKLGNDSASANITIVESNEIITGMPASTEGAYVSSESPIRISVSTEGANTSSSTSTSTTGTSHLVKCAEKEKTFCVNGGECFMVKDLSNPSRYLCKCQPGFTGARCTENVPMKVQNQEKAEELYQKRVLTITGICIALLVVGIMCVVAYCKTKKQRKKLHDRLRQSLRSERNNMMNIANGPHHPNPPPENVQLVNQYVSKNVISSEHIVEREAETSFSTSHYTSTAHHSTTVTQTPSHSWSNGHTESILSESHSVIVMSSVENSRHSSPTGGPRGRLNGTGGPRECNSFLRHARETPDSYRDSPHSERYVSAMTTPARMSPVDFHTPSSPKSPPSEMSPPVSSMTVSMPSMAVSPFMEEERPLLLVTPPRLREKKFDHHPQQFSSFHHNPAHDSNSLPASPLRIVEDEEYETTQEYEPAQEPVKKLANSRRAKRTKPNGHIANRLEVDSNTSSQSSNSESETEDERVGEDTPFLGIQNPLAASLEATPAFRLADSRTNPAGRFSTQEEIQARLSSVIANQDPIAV
Sequence of Neurogenic locus notch homolog protein 3 (Homo sapiens) (Q9UM47 whole entry, looked up): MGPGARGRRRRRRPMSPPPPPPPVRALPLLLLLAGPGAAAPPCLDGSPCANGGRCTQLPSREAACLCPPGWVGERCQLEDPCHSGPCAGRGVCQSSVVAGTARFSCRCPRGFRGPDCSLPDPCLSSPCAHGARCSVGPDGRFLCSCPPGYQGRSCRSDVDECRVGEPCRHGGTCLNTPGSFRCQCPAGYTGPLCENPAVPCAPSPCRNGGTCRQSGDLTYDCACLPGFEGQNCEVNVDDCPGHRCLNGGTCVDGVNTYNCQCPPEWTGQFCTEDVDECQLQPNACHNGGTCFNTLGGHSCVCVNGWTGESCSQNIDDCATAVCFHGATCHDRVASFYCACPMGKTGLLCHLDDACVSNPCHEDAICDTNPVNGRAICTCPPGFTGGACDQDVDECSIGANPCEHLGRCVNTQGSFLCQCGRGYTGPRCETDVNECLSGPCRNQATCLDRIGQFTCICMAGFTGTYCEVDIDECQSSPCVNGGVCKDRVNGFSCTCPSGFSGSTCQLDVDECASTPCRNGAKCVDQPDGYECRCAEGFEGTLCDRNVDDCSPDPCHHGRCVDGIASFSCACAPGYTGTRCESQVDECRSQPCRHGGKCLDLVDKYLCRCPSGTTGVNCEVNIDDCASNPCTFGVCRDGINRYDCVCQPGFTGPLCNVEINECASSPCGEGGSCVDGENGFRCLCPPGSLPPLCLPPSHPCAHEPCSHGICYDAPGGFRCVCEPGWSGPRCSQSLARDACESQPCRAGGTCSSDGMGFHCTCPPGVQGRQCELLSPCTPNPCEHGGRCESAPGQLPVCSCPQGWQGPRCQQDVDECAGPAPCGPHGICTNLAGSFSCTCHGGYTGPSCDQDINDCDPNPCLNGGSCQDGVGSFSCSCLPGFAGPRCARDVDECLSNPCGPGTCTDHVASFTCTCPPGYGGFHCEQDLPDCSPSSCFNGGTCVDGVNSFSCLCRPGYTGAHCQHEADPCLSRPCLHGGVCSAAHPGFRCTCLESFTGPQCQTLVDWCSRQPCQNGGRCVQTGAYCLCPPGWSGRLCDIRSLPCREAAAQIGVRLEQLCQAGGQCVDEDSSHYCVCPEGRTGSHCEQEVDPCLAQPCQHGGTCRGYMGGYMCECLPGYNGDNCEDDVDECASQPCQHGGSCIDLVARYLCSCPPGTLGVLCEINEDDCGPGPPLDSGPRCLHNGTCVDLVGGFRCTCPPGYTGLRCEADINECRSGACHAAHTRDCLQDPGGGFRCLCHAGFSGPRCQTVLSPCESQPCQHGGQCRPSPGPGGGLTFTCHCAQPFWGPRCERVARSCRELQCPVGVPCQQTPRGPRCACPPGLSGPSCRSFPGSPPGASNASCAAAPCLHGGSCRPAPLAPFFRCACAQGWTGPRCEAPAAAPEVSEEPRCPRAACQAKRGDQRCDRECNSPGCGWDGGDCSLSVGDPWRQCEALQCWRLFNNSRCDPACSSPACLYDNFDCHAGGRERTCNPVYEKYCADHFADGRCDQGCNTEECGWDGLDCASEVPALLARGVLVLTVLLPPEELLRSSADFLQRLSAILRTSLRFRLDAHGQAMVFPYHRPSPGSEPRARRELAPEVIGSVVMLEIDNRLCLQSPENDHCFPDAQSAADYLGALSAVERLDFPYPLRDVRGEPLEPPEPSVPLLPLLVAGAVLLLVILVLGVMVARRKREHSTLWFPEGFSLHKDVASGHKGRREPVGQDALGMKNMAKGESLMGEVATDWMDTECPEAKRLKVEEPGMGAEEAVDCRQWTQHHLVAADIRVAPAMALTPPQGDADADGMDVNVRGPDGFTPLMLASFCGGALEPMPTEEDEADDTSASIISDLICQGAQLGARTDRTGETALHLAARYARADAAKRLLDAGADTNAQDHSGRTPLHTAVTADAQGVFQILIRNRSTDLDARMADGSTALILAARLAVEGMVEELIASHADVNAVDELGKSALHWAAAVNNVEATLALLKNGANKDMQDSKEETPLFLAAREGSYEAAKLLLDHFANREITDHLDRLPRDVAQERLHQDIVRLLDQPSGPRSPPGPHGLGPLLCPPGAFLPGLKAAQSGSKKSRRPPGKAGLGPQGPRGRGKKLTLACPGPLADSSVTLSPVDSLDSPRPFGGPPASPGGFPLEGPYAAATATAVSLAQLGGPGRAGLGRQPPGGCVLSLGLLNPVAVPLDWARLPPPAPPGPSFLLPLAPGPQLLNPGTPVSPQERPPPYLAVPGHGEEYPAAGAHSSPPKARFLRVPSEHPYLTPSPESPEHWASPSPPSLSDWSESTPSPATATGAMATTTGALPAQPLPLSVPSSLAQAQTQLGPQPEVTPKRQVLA
Sequence of Torsin-1A-interacting protein 2 (Homo sapiens) (Q8NFQ8 whole entry, looked up): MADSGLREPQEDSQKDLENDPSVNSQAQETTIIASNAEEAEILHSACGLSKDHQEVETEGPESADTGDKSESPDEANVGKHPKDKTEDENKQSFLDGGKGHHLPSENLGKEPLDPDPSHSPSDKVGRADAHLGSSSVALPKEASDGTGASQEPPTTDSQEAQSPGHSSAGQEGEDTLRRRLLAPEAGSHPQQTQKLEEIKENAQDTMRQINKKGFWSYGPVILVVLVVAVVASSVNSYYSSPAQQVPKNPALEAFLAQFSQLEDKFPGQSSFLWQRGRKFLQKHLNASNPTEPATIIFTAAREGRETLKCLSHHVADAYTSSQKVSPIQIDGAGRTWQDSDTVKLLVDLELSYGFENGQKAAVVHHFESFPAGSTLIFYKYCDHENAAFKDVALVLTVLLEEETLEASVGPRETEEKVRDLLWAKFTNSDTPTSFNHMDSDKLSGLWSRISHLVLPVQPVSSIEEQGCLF

`OCCCC1=CC(C2CC2)N(Cc2cccc(OC(F)(F)F)c2)CC1` (stereo not given): the composite z-score is -0.367 in [1]; 0.406 in assay [2]; -0.208 in assay [3]; -0.771 in [4]; -0.464 in assay [5]; -0.106 in assay [6]. The composite z-score was 0.677 in assay [7]; -0.658 in [9]; -0.0373 in assay [10]; 0.352 in assay [11]; 0.25 in [15]; -0.264 in [17]. Besides, the composite z-score in [18] is -0.177; in assay [19], -0.477; in assay [20] it was -0.157. In addition, the z-score in assay [8] is 0.606 (inactive); in assay [12], -2.88 (inactive); in assay [13], -2.33 (inactive); in [14] it was -1.72 (inactive); in assay [16], -0.454 (inactive).
On to `CO[C@H]1O[C@H](CO)[C@@H](OC(=O)Nc2ccc(Oc3ccccc3)cc2)[C@H](OC(=O)Nc2ccc3c(c2)OCO3)[C@@H]1OC(=O)Nc1ccc2c(c1)OCO2`, for which the composite z-score in assay [1] was 0.154; in assay [2] it was 0.333; in assay [3], -0.0493; in [4] it was 1.22; in [5] it was 1.55; in assay [6] it was 0.516. Also, the composite z-score in [7] stood at 1.09; in assay [9], 0.8; in assay [10], 0.28; in assay [11], 1.53; in [15], 3.04; in assay [17] it was 0.237. Also, the composite z-score in [18] stood at 0.866; in assay [19], 1.07; in assay [20], 0.367. In addition, the z-score in assay [8] was -0.0746 (inactive); in assay [12], 2.21 (inactive); in assay [13], 1.22 (inactive); in [14] it was 8.57 (active); in [16], 1.36 (inactive).
As to `CC(C)N1CC=CC23O[C@@H]4C=CCOC(=O)[C@@H]4[C@H]2C(=O)N(CCCCCO)[C@@H]3C1=O` (stereo not given in full), the composite z-score in assay [1] was -0.354; in assay [2], 0.272; in [3], -0.153; in assay [4], -0.267; in [5], -0.669; in [6], 0.24. Also, the composite z-score in assay [7] is 1.27; in [9] it was -0.308; in assay [10], -0.132; in assay [11], 0.637; in assay [15], 2.64; in assay [17], -0.137. The composite z-score in assay [18] was -0.325; in assay [19], -0.107; in [20] it was -0.111. For the same molecule, the z-score in [8] was -0.907 (inactive); in [12] it was -1.04 (inactive); in assay [13] it was -0.288 (inactive); in assay [14], -2.25 (inactive); in assay [16] it was 3.13 (inactive).
As for `CO[C@H]1O[C@H](CO)[C@@H](OC(=O)Nc2ccccc2-c2ccccc2)[C@H](OC(=O)Nc2ccccc2-c2ccccc2)[C@@H]1OC(=O)Nc1ccccc1-c1ccccc1`, the composite z-score is 0.0212 in [1]; 0.503 in assay [2]; -0.152 in [3]; 1.03 in assay [4]; 1.1 in assay [5]; 1.35 in [6]. Besides, the composite z-score in assay [7] is 1.19; in assay [9], 0.807; in assay [10], -0.189; in [11], 1.54; in assay [15], 2.96; in assay [17], -0.0569. The composite z-score in assay [18] was 0.761; in assay [19], 1.08; in [20] it was -0.0757. Further, the z-score was 0.722 (inactive) in [8]; 1.95 (inactive) in assay [12]; 0.181 (inactive) in assay [13]; 7.28 (inactive) in [14]; 1.59 (inactive) in assay [16].
In the case of `O=C(O)C1N=C(c2ccc(OCCCO)cc2)N(c2ccccc2)O1` (stereo not given), the composite z-score in assay [1] is 0.158; in assay [2], 0.0642; in assay [3], -0.0474; in assay [4] it was 0.499; in assay [5] it was 0.778; in assay [6], -0.145. Also, the composite z-score in assay [7] was 0.527; in assay [9], -0.288; in assay [10] it was -0.136; in assay [11] it was 1.49; in [15], 2.03; in assay [17], 0.0399. Besides, the composite z-score in [18] is 0.306; in assay [19] it was 0.12; in assay [20], -0.0828. In addition, the z-score in assay [8] was 2.09 (inactive); in [12], -0.371 (inactive); in [13] it was 0.651 (inactive); in assay [14], -0.377 (inactive); in assay [16], 0.281 (inactive).
